The results in this text go back to PubChem BioAssay (NCATS).

“And” between values parts separate entries of the source, which are not always exact repeats. Identical values can stand only once. Records with an inconclusive call do not appear. Unmarked numbers belong to inactive results. The source made the active and inactive calls. Unless noted, the call rests on the fitted dose curve; in most records, active means well fitted curve in the direction sought with a large enough effect; inconclusive means small, poorly fitted or top-dose-only effect, or another doubt; inactive means no such curve, though single readings can be large; an effect the other way counts as inactive or inconclusive.

The target in assay [1] is Cellular tumor antigen p53 (Homo sapiens) (UniProt P04637). The assay is described as follows: Primary qHTS for small molecule compounds that upregulate eGFP-tagged delta133p53alpha (in N-terminal) cells. (AID 2060322). Further: nearly all actives have a fitted effect of over 75% in size. Further: potency means the concentration at half of the fitted maximal effect.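 On activation: series mostly up to about 56 µM; 0% = DMSO vehicle and 100% = reference activator.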 The settings on record: NCI-H358 eGFP-delta133p53alpha fluorescence, 24 h; activation: stronger effect = higher value. Summed up: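 NCI-H358 cells pre-induced 24 h with 10 ng/ml doxycycline to express N-terminal eGFP-delta133p53alpha, then dosed 24 h at 37C without doxycycline; fixed, Hoechst-stained, GFP intensity by laser scanning cytometry, normalized to DMSO (0%) and 57.5 uM 5-azacytidine (100%).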
Chain of Cellular tumor antigen p53 (Homo sapiens) (P04637 whole entry, looked up): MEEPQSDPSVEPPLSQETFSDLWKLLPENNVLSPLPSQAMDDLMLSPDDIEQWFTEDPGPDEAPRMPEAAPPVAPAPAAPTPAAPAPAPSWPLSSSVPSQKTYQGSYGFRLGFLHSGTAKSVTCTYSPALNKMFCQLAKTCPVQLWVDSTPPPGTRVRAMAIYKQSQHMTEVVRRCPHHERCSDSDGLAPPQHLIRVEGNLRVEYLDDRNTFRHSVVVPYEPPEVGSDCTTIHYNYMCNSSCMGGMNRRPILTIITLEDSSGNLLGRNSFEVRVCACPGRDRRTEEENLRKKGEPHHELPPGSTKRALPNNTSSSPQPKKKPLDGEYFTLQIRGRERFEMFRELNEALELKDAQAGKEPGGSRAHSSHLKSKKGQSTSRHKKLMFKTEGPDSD

Assay [2] deals with Aldehyde dehydrogenase, mitochondrial (Homo sapiens) (UniProt P05091). Nature of the assay: qHTS for Inhibitors of the Aldehyde Dehydrogenase Family (ALDH2) Validation screens (AID 2061302; active means well fitted inhibition curve with a large enough effect; title and protocol of this record describe different tests;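 further: plate controls were DMSO vehicle for no effect and maximal DPI positive control response for full effect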).
The target in assay [3] is Retinaldehyde dehydrogenase 3 (Homo sapiens) (UniProt P47895). Nature of the assay: qHTS for Inhibitors of the Aldehyde Dehydrogenase Family (ALDH1A3) Validation screen (AID 2061312). Further: nearly all actives have a fitted effect of over 45% in size. Further: potency means the concentration at half of the fitted maximal effect. A general note: In qHTS, concentration-response curves come from the screen itself.
Assay [4] in a line: BET inhibitor-based combinations targeting novel dependencies in MECOM-rearranged (r) AML: SET-2 cell line (AID 2202231). Further: nearly all actives have a fitted effect of over 35% in size. Further: potency means the concentration at half of the fitted maximal effect.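 On viability: plate controls were DMSO treated cells for no effect and wells without cells for full effect.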 The settings on record: SET-2 AML cells viability, CellTiter-Glo luminescence, 48 h; viability: stronger effect = lower value, concentration not given here. In outline:
(§1)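 Here, 11-point titrations of each agent were applied to 500 seeded cells and incubated 48 hr; CellTiter-Glo signal, scaled against DMSO and empty wells, was integrated as AUC, then Z-scored within the individual line.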

Assay [5] in a line: BET inhibitor-based combinations targeting novel dependencies in MECOM-rearranged (r) AML: OCI-AML3 cell line (AID 2202232). Further: nearly all actives have a fitted effect of over 35% in size. Further: potency means the concentration at half of the fitted maximal effect. Conditions: Potency: OCI-AML3 viability. Summed up:
as §1

The nature of assay [6]: BET inhibitor-based combinations targeting novel dependencies in MECOM-rearranged (r) AML: HNT-34 cell line (AID 2202234). Further: nearly all actives have a fitted effect of over 35% in size. Further: potency means the concentration at half of the fitted maximal effect. Summed up:
(§2)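 Normalized to DMSO and empty-well controls, the luminescence data from CellTiter-Glo after 48 hr drug exposure were fitted across 11 concentrations. Reported metrics are area under the dose-response curve and its Z-transformed form.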

The nature of assay [7]: BET inhibitor-based combinations targeting novel dependencies in MECOM-rearranged (r) AML: AML-191 cell line (AID 2202236; further: nearly all actives have a fitted effect of over 35% in size; further: potency means the concentration at half of the fitted maximal effect). In outline:
as §1

Assay [8] in a line: BET inhibitor-based combinations targeting novel dependencies in MECOM-rearranged (r) AML: MV-4-11 cell line (AID 2202233). Further: nearly all actives have a fitted effect of over 45% in size. Further: potency means the concentration at half of the fitted maximal effect. In outline: as §2
Assay [9] can be described thus: BET inhibitor-based combinations targeting novel dependencies in MECOM-rearranged (r) AML: UCSD-AML1 cell line (AID 2202235). Further: nearly all actives have a fitted effect of over 40% in size. Further: potency means the concentration at half of the fitted maximal effect. Summed up: as §2
Assay [10] is described as follows: BET inhibitor-based combinations targeting novel dependencies in MECOM-rearranged (r) AML: AML-194 cell line (AID 2202237;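 further: plate controls were vehicle wells for no effect and wells without cells for full effect; nearly all actives have a fitted effect of over 40% in size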). In outline:
as §1

Assay [11] addresses Aldehyde dehydrogenase, mitochondrial (Homo sapiens) (UniProt P05091). Nature of the assay: qHTS for Inhibitors of the Aldehyde Dehydrogenase Family (ALDH2) Confirmatory screens (AID 2061303; active means well fitted inhibition curve with a large enough effect; title and protocol of this record describe different tests; further: nearly all actives have a fitted effect of over 45% in size; further: potency means the concentration at half of the fitted maximal effect).
Assay [12] has the same target. The assay is described as follows: qHTS for Inhibitors of the Aldehyde Dehydrogenase Family (ALDH2) Primary screen (AID 2061308).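 Further: plate controls were vehicle for no effect and reference inhibitor for full effect; nearly all actives have a fitted effect of over 55% in size.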
Assay [13] addresses Retinal dehydrogenase 2 (Homo sapiens) (UniProt O94788). The assay is described as follows: qHTS for Inhibitors of the Aldehyde Dehydrogenase Family (ALDH1A2) Confirmation screens (AID 2061314). Further: nearly all actives have a fitted effect of over 65% in size. Further: potency means the concentration at half of the fitted maximal effect.
In assay [14] the target is Retinaldehyde dehydrogenase 3 (Homo sapiens) (UniProt P47895). Nature of the assay: qHTS for Inhibitors of the Aldehyde Dehydrogenase Family (ALDH1A3) Primary screen (AID 2061315).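 Further: plate controls were DMSO vehicle for no effect and reference inhibitor for full effect.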
In assay [15] the target is Aldehyde dehydrogenase 1A1 (Homo sapiens) (UniProt P00352). Nature of the assay: qHTS for Inhibitors of the Aldehyde Dehydrogenase Family (ALDH1A1) Confirmatory screens (AID 2061316). Further: nearly all actives have a fitted effect of over 65% in size. Further: potency means the concentration at half of the fitted maximal effect.
For assay [16], the target named is Retinaldehyde dehydrogenase 3 (Homo sapiens) (UniProt P47895). The assay is described as follows: qHTS for Inhibitors of the Aldehyde Dehydrogenase Family (ALDH1A3) Confirmatory screens (AID 2061311). Further: nearly all actives have a fitted effect of over 60% in size. Further: potency means the concentration at half of the fitted maximal effect.
Assay [17] can be described thus: qHTS for Inhibitors of the Aldehyde Dehydrogenase Family (ALDH1A2, ALDH1A3, ALDH2, ALDH3A1) (AID 2061307). Further: nearly all actives have a fitted effect of over 50% in size.

By viability is commonly meant a read-out of living cells in per cent, often relative to untreated cells. Regarding `O=c1[nH]c2ccccc2n1CCCN1CCC(n2c(=O)[nH]c3cc(Cl)ccc32)CC1`, the activation in [1] is 22.2% and -21.7%. Moreover, the Potency result in assay [2], in assay [3], in [5], in assay [6] and in [7] was “inactive” throughout. In addition, the viability in assay [4] was 95.9%.
For the compound `C[C@]12N[C@H](Cc3ccccc31)c1ccccc12`, the activation in assay [1] is -0.686%. Moreover, the Potency entry in assay [2] and in [3] was “inactive” each time.
As to `NC(CP(=O)(O)O)C(=O)O` (stereo unspecified), in assay [1], the activation was -3.82%. Further, the Potency entry in assay [2] and in assay [3] was “inactive” in each case.
Regarding `CCCN1CC[C@@H]2c3cc(O)ccc3CC[C@@H]21`, the activation in assay [1] was -3.44%. The Potency result in assay [2] and in assay [3] was “inactive” throughout.
In the case of `CNCC(O)c1ccc(O)cc1` (stereo unspecified), the activation in assay [1] was -9.6% and -1.8% and -6.7%. Also, the Potency result in assay [2], in [3], in [8], in assay [6], in [9] and in assay [7] was “inactive” throughout. The Potency entry in assay [10] is “inactive”. In assay [4], the viability was 116%.
With `N[C@@]1(C(=O)O)CC[C@@H](C(=O)O)C1`, the activation in assay [1] was 21.8%. Also, the Potency entry in assay [2] and in [3] was “inactive” each time.
In the case of `COC[C@H]1OC(=O)c2coc3c2[C@@]1(C)C1=C(C3=O)C2CCC(=O)[C@@]2(C)C[C@H]1OC(C)=O` (stereo partly specified), in assay [1], the activation was -11.7%. The Potency result in assay [2] was “inactive”. The Potency was 7.08 µM (active) in assay [3]; 18.6 µM (active) in assay [4]; 7.42 µM (active) in [5]; 5.25 µM (active) in assay [8]; 5.9 µM (active) in [6]; 5.9 µM (active) in assay [9]. In addition, the Potency in assay [7] is 6.61 µM (active).
On to `Cc1c(N[C@@H](c2nnc(-c3ccc(C#N)cc3)o2)[C@H](C)O)ccc(C#N)c1Cl`, for which the activation in assay [1] is 21%. The Potency result in [11], in assay [12], in assay [13], in [14] and in assay [15] was “inactive” in each case.
For `CC1CCCC(O)CCC/C=C/c2cc(O)cc(O)c2C(=O)O1` (stereo unspecified), the activation in assay [1] is 28.2%. The Potency entry in [12] was “inactive”.
As to `O=C(OC[C@H]1O[C@@H](Oc2ccc(O)cc2CO)[C@H](O)[C@@H](O)[C@@H]1O)c1ccccc1`, the activation in assay [1] is 28.6%. Besides, the Potency result in assay [12] is “inactive”.
As to `N#Cc1ccc(N2CCN(C(=O)COc3ccc4[nH]cc(CCN)c4c3)CC2)cc1`, the activation in assay [1] is -4.3%. Moreover, the Potency result in [11], in assay [12], in assay [3] and in assay [15] was “inactive” each time.
Consider `C=CC(C)(C)c1[nH]c2c(CC=C(C)C)cc(CC=C(C)C)cc2c1C[C@@H]1NC(=O)[C@H](C)NC1=O`, for which, in [1], the activation was 14.3%. Moreover, the Potency entry in assay [12] is “inactive”.
Regarding `CCc1[nH]c2ccc(OC)cc2c1CCN(C)C`, in [1], the activation was 8.59%. The Potency entry in assay [11], in [12] and in assay [16] was “inactive” in each case.
As to `O=[N+]([O-])c1ccc2nc(N3CCNCC3)ccc2c1`, the activation in [1] was -42.9%. Also, the Potency is 398 nM (active) and 2.51 µM (active) in assay [11]; 14.1 µM (active) and 12.6 µM (active) in [17]; 10 µM (active) in [16]; 2.51 µM (active) and 6.31 µM (active) in assay [13]; 15.9 µM (active) in [15].
For the compound `COc1cc2c(c(OC)c1OC)-c1ccc(SC)c(=O)cc1[C@@H](NC(C)=O)CC2`, the activation in assay [1] was 8.33%. Moreover, in assay [12], the Potency result was “inactive”.
Taken in the same sequence, the figures for `CCCN1CCO[C@H]2c3cc(O)ccc3OC[C@@H]21` were 4.46% and “inactive”.
Regarding `C#CC1(O)CCC2C3CCC4=CC(=O)CCC4=C3C=CC21C` (stereo unspecified), the activation in assay [1] is -16.3%. For the same compound, the Potency entry in assay [12] was “inactive”.
For the compound `CO[C@@H]1[C@H](O)[C@@H](O[C@@H]2C[C@H]3CC[C@@H]4C(CC[C@]5(C)[C@@H](C6=CC(=O)OC6)CC[C@]45O)[C@@]3(C)[C@H](O)C2)O[C@H](C)[C@@H]1O` (stereo partly specified), the Potency in [1] was 1.04 µM (active). Moreover, the Potency entry in assay [11], in assay [17], in assay [12], in assay [16], in [13] and in assay [14] was “inactive” in each case. The Potency result in assay [15] was “inactive”.
In the case of `CCc1nn(C)c(C(=O)NCc2ccc(Oc3ccc(C)cc3)cc2)c1Cl`, in assay [1], the activation was 1.43%. Besides, the Potency entry in [12], in assay [3] and in [14] was “inactive” in each case.
Turning to `OCCCCC#Cc1cncc(OC[C@@H]2CCN2)c1`, the activation in assay [1] is -1.43%. In assay [12], the Potency entry was “inactive”.
For `COC(=O)[C@]12CCCC(C)(C)C1CCc1cc(C(C)C)c(O)c(O)c12` (stereo partly specified), the activation in assay [1] is -23.7%. In addition, the Potency result in [12] is “inactive”.
As for `CCOC(=O)c1ccc(-c2ccc(OC(=O)N(C)Cc3cccc(-c4ccncc4)c3)cc2)cc1`, the activation in assay [1] is -12.9%. Further, the Potency entry in assay [12], in assay [3] and in [14] was “inactive” each time.
In the case of `C[C@H]1CN(CC[C@H](O)C2CCCCC2)CC[C@@]1(C)c1cccc(O)c1`, in assay [1], the activation was -6.21%. Further, the Potency result in assay [12], in assay [3] and in assay [14] was “inactive” in each case.
For the compound `COc1cc2c(cc1O)C1(C)CCC(O)C(C)(C)C1CC2=O` (stereo unspecified), in assay [1], the activation is -4.58%. In addition, in assay [12], the Potency result was “inactive”.
Turning to `C1=C(c2cnc[nH]2)c2ccsc2CC1`, the activation in [1] was -3.34%. For the same compound, in assay [12], the Potency result is “inactive”. Moreover, in assay [3], the Potency is 5.62 µM (active).
Consider `C=CCN1CC[C@]23c4c5ccc(O)c4O[C@H]2[C@@H](O)CC[C@@]3(O)[C@H]1C5`, for which, in [1], the activation was 4.33%. For the same compound, the Potency entry in assay [12] is “inactive”.
For `CCOC(=O)c1ncn2c1[C@@H]1CCCN1C(=O)c1cc(OC)ccc1-2`, in [1], the activation was 2.15%. Also, the Potency result in assay [11], in [17], in assay [16], in [13] and in assay [15] was “inactive” throughout.
In the case of `C/C=C(/C)C1C=CC2CC(C)CC(C)C2C1/C(O)=C1\C(=O)NC(CC(C)(O)C(=O)O)C1=O` (stereo unspecified), the activation in [1] is -26%. For the same compound, the Potency result in assay [12], in assay [16] and in [14] was “inactive” throughout.
`CC(=O)OC12C(O)C(C)C3(O)C4C=C(C)C(=O)C4CC(CO)=CC3C1C2(C)C` (stereo unspecified): the activation in assay [1] is -3.05%. For the same compound, in assay [12], the Potency result was “inactive”.
For `CCN1C[C@]2(COC(=O)c3ccccc3N3C(=O)C[C@H](C)C3=O)CC[C@H](OC)[C@@]34[C@@H]5C[C@H]6[C@H](OC)[C@@H]5[C@](O)(C[C@@H]6OC)[C@](O)([C@@H](OC)[C@H]23)[C@@H]14`, the activation in assay [1] was 10.3%. The Potency entry in [11], in [17], in [12], in assay [16], in [13] and in assay [14] was “inactive” each time. In assay [15], the Potency result is “inactive”.
